SMILES strings stand for the structures. Several values for one entry are separate records, joined by “and”; a condition that tells them apart may be missing. Equal entries are not always repeated. The campaign covered roughly 16,000 compounds. About 5,700 (36%) were called active. Roughly 24% stayed inconclusive and do not appear here. Calls follow the shape of the dose curve; as a rule, active = well fitted curve in the direction sought with a large enough effect; inconclusive = small, poorly fitted or top-dose-only effect, or effect the other way; inactive = no such curve, though single readings can be large or run the other way. The list shows a part of the results. The source holds several records for some structures; these can differ, active in one and inactive in another.

Among the data in PubChem BioAssay AID1851 (National Center for Advancing Translational Sciences (NCATS), 2009) are AC50 and activity, negative = inhibition values, retold here.
% is scaled to controls: 0 for no effect and ±100 for the full control effect.

Sequence of Cytochrome P450 1A2 (Homo sapiens) (P05177 whole entry, looked up): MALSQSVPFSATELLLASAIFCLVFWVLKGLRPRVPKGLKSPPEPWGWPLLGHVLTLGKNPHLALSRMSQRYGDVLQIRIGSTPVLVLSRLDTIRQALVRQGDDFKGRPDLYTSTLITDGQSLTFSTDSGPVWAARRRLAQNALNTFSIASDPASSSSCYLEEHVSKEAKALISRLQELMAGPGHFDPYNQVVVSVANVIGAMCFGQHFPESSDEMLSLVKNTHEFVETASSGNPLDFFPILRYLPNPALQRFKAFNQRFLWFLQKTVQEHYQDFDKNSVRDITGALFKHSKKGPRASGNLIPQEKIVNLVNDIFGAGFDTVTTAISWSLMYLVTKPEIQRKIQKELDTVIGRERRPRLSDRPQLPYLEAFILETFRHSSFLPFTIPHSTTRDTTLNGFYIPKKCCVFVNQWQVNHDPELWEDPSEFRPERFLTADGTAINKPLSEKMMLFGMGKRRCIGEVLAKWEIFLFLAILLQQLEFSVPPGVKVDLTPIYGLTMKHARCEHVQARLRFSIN

The assay has as its target Cytochrome P450 1A2 (Homo sapiens) (UniProt P05177). As to the kind of experiment: Cytochrome panel assay with activity outcomes. The note with it: recombinant CYP, pro-luciferin dealkylation, luminescence, p450-cyp1a2; series mostly up to 57.1 µM.
As to `CCC(=O)O[C@@]1(C(=O)SCF)[C@@H](C)C[C@H]2[C@@H]3C[C@@H](F)C4=CC(=O)C=C[C@@]4(C)[C@]3(F)[C@@H](O)C[C@]21C`, the AC50 – broadly, the concentration giving half of the maximal activity seen – was “inactive”. Turning to `Cc1cc(F)ccc1S(=O)(=O)Nc1ccccc1C(=O)Nc1ccccc1N1CCOCC1`, the AC50 result was “inactive”. Regarding `CC(C)OP(=O)(OC(C)C)C(NC(=O)c1ccc(Br)cc1)c1ccccc1` (stereo not given), the AC50 result is “inactive”. Take `CC(=O)Nc1ccc(C#Cc2ccc(NC(C)=O)cc2)cc1`: the AC50 result is “inactive”. For `CC1(C)O[C@H]2[C@@H](c3[nH]nc4c(=O)[nH]c(=O)[nH]c34)OC[C@H]2O1`, the activity, negative = inhibition is -11.5% [at 11.4 µM] (inactive). As to `Cc1nc2cnc(Oc3ccccc3)nc2n(C2CC2)c1=O`, the AC50 is 10 µM (active). On to `Cc1ccccc1-c1ccc2ncnc(NCc3cccs3)c2c1`, for which the AC50 was 2.51 µM (active). Still for that read-out and setting: the same measure for `O=C(CSc1nc2ccccc2o1)N1c2ccccc2Sc2ccc(Cl)cc21`: 2.24 µM (active); for `CC(C)(C)Cn1nc(-c2ccc(Cl)cc2)c2c(N)ncnc21`: 0.158 µM (active). For `Cc1ccc2nc(NC(=O)COC(=O)c3ccc(Br)o3)sc2c1`, the half-maximal activity concentration (AC50) is 4.47 µM (active).

Turning to `COC(=O)[C@H](CCSC)NC(=O)C/C=C\[C@@H](C)[C@@H](CO)OC`, the activity, negative = inhibition was -1.07% [at 11.4 µM] (inactive). Consider `O=c1ccnc(SCc2ccc(Cl)cc2)[nH]1`, for which the activity, negative = inhibition is -17.6% [at 11.4 µM] (inactive). With `O=C(O)/C=C/C(=O)Nc1ccccc1-c1ccccc1`, the AC50 entry is “inactive”. Regarding `COc1ccc2cc3cc(C(=O)NCc4ccc5c(c4)OCO5)oc3nc2c1`, the AC50 is 0.316 µM (active). On the same count and under the same terms, the same measure for `CS(=O)(=O)N1CCC2(CC1)CN(C(c1ccccc1)c1ccccc1)C2`: “inactive”; for `CCNc1ncc2nc(-c3ccc(Cl)cc3)c(=O)n(Cc3cccc(OC)c3)c2n1`: “inactive”. As to `O=C(CCCNS(=O)(=O)c1cccc2nsnc12)NCCc1ccccc1`, the AC50 is 25.1 µM (active). Consider `COc1ccc(OC)c(C2CC(=O)C3=C(C2)NC(=O)CC3c2ccc(O)c(OC)c2)c1` (stereo not given), for which the AC50 result is “inactive”.

As for `COc1ccc(NC(C)=O)cc1NC(=O)CN1CCN(C2c3ccccc3-c3ccccc32)CC1`, the AC50 is 28.2 µM (active). For the compound `CC1(CCC#N)N=C(SCCC#N)N(c2ccccc2)C1=O` (stereo not given), the AC50 entry was “inactive”.

Regarding `COCCNC(=O)c1onc(CSc2cccc(Cl)c2)c1C(=O)O`, the AC50 result is “inactive”. As to `Cc1noc(C)c1-c1nccc(Nc2ccc(F)cc2)n1`, the AC50 was 0.398 µM (active). For the compound `COc1cccc([C@H]2Oc3ccc(OC)cc3/C(=N\O[C@@H](C)c3cn([C@H](CO)Cc4ccccc4)nn3)[C@@H]2O)c1`, the activity, negative = inhibition was -7.2% [at 11.4 µM] (inactive) and -11.9% [at 11.4 µM] (inactive). Take `CC1(C)CC(O)CC(C)(C)N1CC(O)COCCOc1ccc(Br)cc1` (stereo not given): the AC50 result is “inactive”. With `Cc1nc(Cl)c(C#N)cc1-c1ccccc1`, the AC50 was 1 µM (active).

For `CSc1nc(Sc2cccc(Cl)c2)c2ccccc2n1`, the AC50 is 0.355 µM (active). For the compound `Cc1noc(C)c1-c1cc(NCc2cccnc2)ncn1`, the half-maximal activity concentration (AC50) is 1 µM (active). On the same count and under the same terms, the same measure for `FC(F)(F)c1ccccc1-c1cc(N2CCNCC2)ncn1`: 5.01 µM (active); for `Cc1cc(N(CN2CCCC2=O)C(=O)c2ccc(F)cc2)no1`: “inactive”; for `COc1cccc(NC(=O)COC(=O)c2c3c(nc4ccccc24)CCC(C)C3)c1` (stereo not given): 2.51 µM (active). Still for that read-out and setting: to `Cc1nc(C(=O)Nc2cccc(Cl)c2Cl)nn1-c1cc(OC(C)C)c(Cl)cc1Cl` belongs “inactive”. Take `Cc1ccc(NCC(=O)N/N=C/c2ccc(OC(=O)c3ccco3)cc2)cc1`: the AC50 is 7.08 µM (active). On to `CCCOc1ccc(C2C(=O)N(C3CCCCC3)CC(=O)N2C2CC2)cc1OC` (stereo not given), for which the AC50 result was “inactive”. With `CC1CSc2nc3sc4c(c3c(=O)n21)CCCC4` (stereo not given), the AC50 is 3.55 µM (active). On to `Cc1ccc(-c2c(C)sc(NC(=O)C3C4CCC(O4)C3C(=O)O)c2C(=O)OC(C)C)cc1` (stereo not given), for which the AC50 entry was “inactive”.

As to `CC1=CC(=C2C(=O)c3ccccc3C2=O)C=C(C)O1`, the concentration at half-maximal activity (AC50) is 0.2 µM (active). For the compound `COc1ccccc1CNc1cc(-c2ccccc2C)ncn1`, the AC50 was 5.01 µM (active). For the compound `O=C(NN=C1C2CC3CC(C2)CC1C3)c1ccncc1`, the AC50 entry is “inactive”.

Take `CCc1ccc(OCCCC(=O)Nc2ccc(N3CCCCC3)cc2)cc1`: the AC50 entry is “inactive”. For `COc1ccc(OC)c(NC(=O)C(CC(=O)O)NCc2ccco2)c1` (stereo not given), the AC50 entry was “inactive”. As for `CCOC(=O)c1ccc2nc(C)c(CCC(C)=O)c(Cl)c2c1`, the AC50 was 8.91 µM (active). As for `CC(C)=CCc1c(C)nc2ccccc2c1C(=O)O`, the AC50 entry is “inactive”.

Turning to `COc1ccc(C(=O)N2CCC3(CCN(C)CC3)CC2)cc1`, the AC50 result was “inactive”. Regarding `CCS(=O)(=O)c1ccc2oc(Nc3cc(C)cc(C)c3)nc2c1`, the AC50 was 5.01 µM (active). Regarding `COC(=O)CSc1nnc(CNc2ccc(Cl)cc2)n1-c1ccccc1`, the AC50 is 12.6 µM (active).

For `COc1ccc(/C(O)=C2/C(=O)C(=O)N(Cc3cccnc3)C2c2ccco2)cc1OC` (stereo not given), the AC50 result is “inactive”. Regarding `C/C(=N\NC(=O)c1cccc(Cl)c1)c1cccc(NC(=O)C(C)C)c1`, the AC50 was 5.01 µM (active).

With `CCCC(=O)N1CCN(c2ccc(NC(=O)c3sc4ccccc4c3Cl)cc2)CC1`, the AC50 entry was “inactive”. As for `CN(C)c1ccc(-c2nccc(NCCN3CCOCC3)n2)cc1`, the AC50 is 1.26 µM (active). Regarding `Cc1ccc(-c2ncccc2OC(=O)C23CC4CC(CC(C4)C2)C3)cc1`, the AC50 was 14.1 µM (active). Still for that read-out and setting: to `CCS(=O)(=O)N1CCC(C(=O)NCCCOC)CC1` belongs “inactive”; to `Cc1ccnn2cc3c(=O)n(C)c(=O)n(C)c3c12`, 12.6 µM (active).

With `O=C(NCc1ccccc1)C(c1cccs1)N(Cc1cccs1)C(=O)c1cnccn1` (stereo not given), the AC50 entry was “inactive”. On to `CCC(C)NC(=O)NC(=O)N(C1CCCCC1)S(C)(=O)=O` (stereo not given), for which the AC50 result was “inactive”. As for `O=C(NC(=S)N(Cc1ccccc1)Cc1ccccc1)c1ccccc1F`, the AC50 was 11.2 µM (active). With `Cc1ccc(SCc2ccc(C(=O)Nc3cc([N+](=O)[O-])ccc3C)cc2)cc1`, the AC50 result is “inactive”.

For the compound `c1ccc(CSc2nnc3c4ccccc4c4ccccc4c3n2)cc1`, the AC50 is 0.2 µM (active). Take `COc1ccc(CNc2nc(-c3cccc(C#N)c3)nc3ccccc23)c(OC)c1`: the AC50 was 2.51 µM (active). As to `CCc1cccc(CC)c1NC(=O)CN(CC(=O)O)CC(=O)O`, the activity, negative = inhibition was -9.69% [at 25.6 µM] (inactive). Take `Nc1nc(SCc2ccccc2[N+](=O)[O-])c2[nH]cnc2n1`: the AC50 was 5.01 µM (active). `O=C(NCc1ccccc1)C(c1ccncc1)N(C(=O)c1csnn1)C1CC1` (stereo not given): the AC50 result is “inactive”. Turning to `NCCCCNCCCN`, the AC50 entry is “inactive and 31.6 µM (active)”.

As to `CCN(CC)CCOC(=O)[C@@H](c1ccccc1)C1CCCCC1`, the AC50 is 1.26 µM (active). Take `CC1(C)O[C@@H]2C[C@H]3[C@H]4C[C@H](F)C5=CC(=O)C=C[C@@]5(C)[C@@H]4[C@H](O)C[C@]3(C)[C@]2(C(=O)CO)O1`: the activity, negative = inhibition was -10.8% [at 25.6 µM] (inactive). For the compound `NCC[C@H](N)C(=O)O`, the activity, negative = inhibition was -8.87% [at 2.29 µM] (inactive). In the case of `CC(C)(C)c1ccc(OC(=O)Nc2ccc(O)c(C(=O)O)c2)cc1`, the activity, negative = inhibition is 6.5% [at 2.29 µM] (inactive).

As to `O=C1CC(c2ccc(F)cc2)Cc2nc(NCC3CCCO3)ncc21` (stereo not given), the concentration at half-maximal activity (AC50) was 22.4 µM (active).

On to `CO[C@@H]1CC[C@@]2(C)[C@@H](CC[C@@]3(C)[C@H]2CC=C2[C@H]4CC(C)(C)[C@H](O)[C@@H](OC(C)=O)[C@]4(CO)[C@H](O)C[C@]23C)[C@@]1(C)CO` (tested in a mixture with another compound), for which the AC50 entry is “inactive”.

For the compound `Cc1cc(C)c(C#N)c(SCc2cc3c(cc2Cl)OCO3)n1`, the concentration at half-maximal activity (AC50) was 2.24 µM (active). For the compound `Cc1noc(C)c1C(=O)N1CCC2(CCCN(Cc3nccs3)C2)CC1`, the AC50 entry is “inactive”.

Regarding `Cc1nn(C)cc1CNC(=O)CCC(=O)O`, the AC50 entry is “inactive”. With `CCOC(=O)Nc1ccc2c(c1)OCO2`, the AC50 was 1.26 µM (active). On to `CC1CCN(CCOc2cc(Cl)ccc2Cl)CC1`, for which the AC50 is 8.91 µM (active). As for `Oc1cc2c(cc1O)CN(C(=S)NCCc1ccc(Cl)cc1)CCC2`, the concentration at half-maximal activity (AC50) is 20 µM (active). Same read-out and setting: the same measure for `COc1ccc2nc(C)cc(SCC(=O)Nc3c(C)cc(C)cc3C)c2c1`: “inactive”; for `COc1ccccc1CNc1ncnc2ccc(-c3ccc4c(c3)OCO4)cc12`: 0.794 µM (active); for `CC(=O)NNC(=O)C(O)(c1ccccc1)c1ccccc1`: “inactive”. Consider `CCOc1ccc(C(=O)Nc2ccc(NC(=O)c3ccco3)c(Cl)c2)cc1Br`, for which the AC50 entry is “inactive”. With `CC1CC/C(=C\c2ccc3c(c2)OCO3)C(=O)/C1=C/c1ccc2c(c1)OCO2` (stereo not given), the AC50 was 3.55 µM (active). Turning to `O=c1nc2ccccc2c2n1CC(CN1CCN(c3cccc(Cl)c3)CC1)N2` (stereo not given), the AC50 result was “inactive”. The same measure, in the same setting: to `N#Cc1ccc(-c2ccc(F)cc2)nc1Sc1ccccc1` belongs 0.891 µM (active); to `COc1ccccc1-c1cc(NCc2cccc(C)c2)ncn1`, 1.58 µM (active). As for `CC(C)CC1CC(=O)OC1(C)C(=O)CSc1nc2ccccc2s1` (stereo not given), the half-maximal activity concentration (AC50) was 7.08 µM (active). As to `CCOc1ccc(C(=O)O)cc1OC`, the AC50 entry was “inactive”. As for `CCC(CC)c1nnc(NC(=O)COc2ccc3c(C)cc(=O)oc3c2)s1`, the AC50 result was “inactive”. The same measure, in the same setting: to `C=CCNC(=O)c1ccc(-c2nc(-c3ccc(Cl)c(Cl)c3)cs2)cc1` belongs “inactive”. `Cc1cnc(CNc2ncncc2-c2ccoc2)cn1`: the concentration at half-maximal activity (AC50) was 12.6 µM (active). `NC(N)=NC[C@@H]1CCCCCCN1`: the activity, negative = inhibition is -17.8% [at 11.4 µM] (inactive). Same read-out and setting: to `O=C1COC(c2ccccc2O)=NN1CCCN1CCCC1` belongs -13.6% [at 11.4 µM] (inactive). As to `O=C(COc1ccccc1)Nc1cc(C(F)(F)F)ccc1N1CCCC1`, the AC50 is 2 µM (active).

In the case of `CC1=CC2=NC(=O)CC(C)(C(=O)N(CC(=O)NC(C)(C)C)Cc3cccs3)N2C=C1` (stereo not given), the AC50 entry is “inactive”. Regarding `CC1CN(C(NC(=O)C(C)(C)C)C(Cl)(Cl)Cl)CC(C)O1` (stereo not given), the AC50 result is “inactive”. As to `c1ccc2c(NC3CCNCC3)nc(-c3ccoc3)nc2c1`, the AC50 was 15.8 µM (active). As to `O=C(CCN1CCCCC1)N1CCc2c([nH]c3ccccc23)[C@H]1c1cccnc1`, the activity, negative = inhibition is -19.7% [at 2.29 µM] (inactive). Consider `Cc1ccccc1CSc1nsc(N)n1`, for which the AC50 was 14.1 µM (active).
